# Experimental data published in PubChem BioAssay (NCATS).
# A number with no mark means an inactive call. Inconclusive results are not listed. The source made the active and inactive calls. The call rests on the fitted dose curve; in most records, active means well fitted curve in the direction sought with a large enough effect; inconclusive means small, poorly fitted or top-dose-only effect, or another doubt; inactive means no such curve, though single readings can be large; an effect the other way counts as inactive or inconclusive. Starred links: 1 amine or outer side, 2 acyl side, 3 side chain; linkers in the order of their positions; H or OH if unused. Positions of bridges follow the written chain, without caps; N, C: chain ends. Non-standard residues stand in square brackets, D forms with d. Residues, ends and D or L forms follow the SMILES beside them. Chains are numbered I, II in the order given. Actinocin(9to1) = Cc1c2oc3c(C)ccc(C(=O)[*:1])c3nc-2c(C(=O)[*:2])c(N)c1=O; NMeV = CN[CH](C(=O)O)C(C)C; Sar = CNCC(=O)O
# Columns and labels:
# [1] = Quantitative High-Throughput drug screen in 47 multiple myeloma cell lines against the NCATS MIPE library collection: KMS11_JCRBsus cell viability assay (AID 1919873); further: nearly all actives have a fitted effect of over 50% in size; further: potency means the concentration at half of the fitted maximal effect
# In short: (§1)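 Plated at 500 cells per well, myeloma lines received MIPE 4.0 compounds by pin tool. Following 48 h culture at 37 °C, CellTiter-Glo luminescence gave viability relative to DMSO and media-only controls.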
# [2] = Quantitative High-Throughput drug screen in 47 multiple myeloma cell lines against the NCATS MIPE library collection: KMS28BM_JCRB cell viability assay (AID 1919874); further: nearly all actives have a fitted effect of over 35% in size; further: potency means the concentration at half of the fitted maximal effect
# In short: as §1
# [3] = molecular target: Cytochrome P450 3A4 (Homo sapiens) (UniProt P08684); experiment: qHTS for inhibitors of CYP3A4 against the NCATS DSHEA and TCM libraries (AID 1919971); further: potency means the concentration at half of the fitted maximal effect
# In short: (§2)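 Light output from converted D-luciferin reports remaining CYP activity. Compounds preincubate with enzyme and substrate for 15 min; NADPH regeneration (1x final) runs the reaction for 30-45 min.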
# [4] = molecular target: Cytochrome P450 2C9 (Homo sapiens) (UniProt P11712); experiment: qHTS for inhibitors of CYP2C9 against the NCATS DSHEA and TCM libraries (AID 1919973); further: potency means the concentration at half of the fitted maximal effect
# Text: Assay Development and Screening Technology Laboratory (ADST)
# National Center for Advancing Translational Sciences (NCATS), Rockville, MD
# National Institute of Health (NIH), Bethesda, Maryland
# Dietary Supplements and Natural Products have minor oversight of their safety and efficacy. We assembled a collection of Dietary Supplements and Natural Products (DSNP) as well as Traditional Chinese Medicinal (TCM) Plant extracts, which were screened against an in vitro panel of assays, including a liver cytochrome p450 enzyme panel, CAR/PXR signaling pathways, and P-gp transporter assays, to assess their activity. This pipeline facilitated the interrogation of Natural Product-Drug Interaction (NaPDI) through prominent metabolizing pathways. In addition, we compared the activity profiles of the DSNP/TCM substances with those of an approved drug collection. Many of the approved drugs have well-annotated mechanisms of action (MOA) while the MOAs for most of the DSNP and TCM samples remain unknown. […] Overall, we highlight four significant bioactivity profiles (measured by p-values) as examples of this prediction. […] To profile potential P-gp activity, a differential cell viability was measured against two cell lines: a parental KB-3-1 human cervical adenocarcinoma cell line and the drug-resistant subline KB-8-5-11 that overexpresses P-gp. […]
# 9; Read; Luminescence; ViewLux plate reader. […]
# [5] = molecular target: Cytochrome P450 2C19 (Homo sapiens) (UniProt P33261); experiment: qHTS for inhibitors of CYP2C19 against the NCATS DSHEA and TCM libraries (AID 1919974);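 further: luminescence from luciferin released by CYP2C19 oxidation of a pro-luciferin substrate; on the % scale 0 is the no-effect control and ±100 the full control effect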
# In short: as §2
# [6] = KB-3-1 P-gp reporter qHTS against the NCATS DSHEA and TCM libraries (AID 1919975); further: 0% is about no effect
# In short: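 72 h exposure of KB-3-1 cells (DMEM, 10% FBS) to DSHEA/TCM samples, concentration-response; cell viability measured as CellTiter-Glo luminescence after 30 min at room temperature.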
# [7] = qHTS Counterscreen for compound interference against the NCATS DSHEA and TCM libraries (AID 1919978); settings: firefly luciferase detection reagent interference, luminescence; further: % of control where 0% means no effect
# In short: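 Read-out is luminescence after 30 min at RT with luciferin detection reagent. Before that, compounds (19.5 nM to 39.8 uM final) sat 15 min at RT with 1 uM D-luciferin or 100 mM potassium phosphate buffer. PTC124 served as intraplate control.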
# [8] = Dual reporter qHTS for agonist of Pregnane X Receptor (hPXR) against the NCATS DSHEA and TCM libraries: Fluorescence readout (AID 1920058); further: 0% is about no effect
# In short: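 Measures viability of the PXR reporter HepG2 line by protease-substrate fluorescence (405/540 nm), taken 1 h after CellTiter-Fluor addition. Substances are tested as concentration series over a ~24 h exposure, with rifampicin as agonist control.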
# Sequence of Cytochrome P450 2C9 (Homo sapiens) (P11712 whole entry, looked up): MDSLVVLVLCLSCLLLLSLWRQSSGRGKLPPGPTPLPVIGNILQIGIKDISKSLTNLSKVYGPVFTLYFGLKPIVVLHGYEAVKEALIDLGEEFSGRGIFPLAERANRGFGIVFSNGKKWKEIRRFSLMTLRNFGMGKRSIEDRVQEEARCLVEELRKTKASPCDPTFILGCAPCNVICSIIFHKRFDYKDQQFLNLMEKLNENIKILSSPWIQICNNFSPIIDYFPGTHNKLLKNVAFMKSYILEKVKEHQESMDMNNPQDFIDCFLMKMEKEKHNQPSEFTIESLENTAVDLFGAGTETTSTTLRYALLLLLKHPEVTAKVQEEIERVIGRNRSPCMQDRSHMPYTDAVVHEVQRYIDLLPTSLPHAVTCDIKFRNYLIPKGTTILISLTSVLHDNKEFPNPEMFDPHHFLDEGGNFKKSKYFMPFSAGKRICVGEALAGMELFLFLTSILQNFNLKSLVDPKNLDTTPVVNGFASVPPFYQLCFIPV
# Sequence of Cytochrome P450 2C19 (Homo sapiens) (P33261 whole entry, looked up): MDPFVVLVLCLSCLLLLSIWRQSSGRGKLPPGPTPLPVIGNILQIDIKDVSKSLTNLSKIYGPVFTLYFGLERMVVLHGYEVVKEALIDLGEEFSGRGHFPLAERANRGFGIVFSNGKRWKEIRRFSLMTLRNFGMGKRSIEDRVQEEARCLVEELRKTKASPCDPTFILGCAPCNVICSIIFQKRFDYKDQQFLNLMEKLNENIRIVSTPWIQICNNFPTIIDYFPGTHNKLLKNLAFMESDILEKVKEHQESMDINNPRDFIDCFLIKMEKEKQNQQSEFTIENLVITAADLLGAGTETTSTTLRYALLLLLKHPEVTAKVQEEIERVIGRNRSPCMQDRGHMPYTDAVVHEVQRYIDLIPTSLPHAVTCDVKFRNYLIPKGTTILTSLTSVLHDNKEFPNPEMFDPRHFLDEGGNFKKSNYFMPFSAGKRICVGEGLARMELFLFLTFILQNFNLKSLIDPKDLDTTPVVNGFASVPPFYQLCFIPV
# Sequence of Cytochrome P450 3A4 (Homo sapiens) (P08684 whole entry, looked up): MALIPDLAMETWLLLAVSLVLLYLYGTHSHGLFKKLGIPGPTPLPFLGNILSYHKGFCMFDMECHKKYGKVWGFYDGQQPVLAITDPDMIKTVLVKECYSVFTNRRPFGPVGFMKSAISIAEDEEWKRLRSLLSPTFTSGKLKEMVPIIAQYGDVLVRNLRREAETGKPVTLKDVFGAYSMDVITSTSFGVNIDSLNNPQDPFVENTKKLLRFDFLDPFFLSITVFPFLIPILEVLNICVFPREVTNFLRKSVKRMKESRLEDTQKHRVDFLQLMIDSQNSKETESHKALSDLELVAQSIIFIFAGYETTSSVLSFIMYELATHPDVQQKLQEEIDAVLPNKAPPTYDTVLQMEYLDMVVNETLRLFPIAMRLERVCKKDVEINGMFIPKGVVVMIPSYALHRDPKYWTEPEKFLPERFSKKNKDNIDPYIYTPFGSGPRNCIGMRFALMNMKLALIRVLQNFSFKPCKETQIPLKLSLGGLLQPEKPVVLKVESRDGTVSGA
structure (smiles),measurement,setting,value
C=CC(=O)N1CCc2ccc(-n3c(=O)ccc4cnc5ccc(-c6cnn(C)c6)cc5c43)cc21,Potency,[1],418 nM (active)
same,Potency,[2],2960 nM (active)
c1cncc(CN2CCC(n3ncc4c(N5CCOCC5)nc(-c5ccc6[nH]ccc6c5)nc43)CC2)c1,Potency,[1],590 nM (active)
same,Potency,[2],11800 nM (active)
N#CNC(=NCCCCCCOc1ccc(Cl)cc1)Nc1ccncc1,Potency,[1],2.6 nM (active)
same,Potency,[2],105 nM (active)
COc1ccc(S(=O)(=O)Nc2cccnc2Nc2ccc(O)cc2)cc1,Potency,[1],41.8 nM (active)
same,Potency,[2],33.2 nM (active)
O=C(Nc1cccc(Nc2ncc(Br)c(NCCc3cnc[nH]3)n2)c1)N1CCCC1,Potency,[1],8330 nM (active)
same,Potency,[2],18700 nM (active)
CCC(C(=O)O)C1CCC(C)C(C(C)C(O)C(C)C(=O)C(CC)C2OC3(C=CC(O)[C@@]4(CC[C@](C)(C5CC[C@@](O)(CC)C(C)O5)O4)O3)C(C)CC2C)O1 (stereo partly drawn),Potency,[1],3720 nM (active)
same,Potency,[2],6620 nM (active)
Cc1cc(O)c2c(c1)C(=O)c1cccc(O)c1C2=O,Potency,[1],inactive
same,Potency,[2],inactive
CO[C@@H]1[C@@H](O)[C@H](O)[C@@H](n2c3c(Cl)cccc3c3c4c(c5c6cccc(Cl)c6[nH]c5c32)C(=O)NC4=O)O[C@@H]1CO,Potency,[1],2960 nM (active)
same,Potency,[2],935 nM (active)
N#Cc1cc(NC(=O)Nc2nnc(-c3ccncc3)s2)ccc1-c1cn[nH]c1,Potency,[1],inactive
same,Potency,[2],inactive
CC[C@H]1OC(=O)[C@H](C)[C@@H](O[C@H]2C[C@@](C)(OC)[C@@H](O)[C@H](C)O2)[C@H](C)[C@@H](O[C@@H]2O[C@@H](C)C[C@H](N(C)C)[C@@H]2O)[C@](C)(O)C[C@@H](C)C(=O)[C@H](C)[C@@H](O)[C@]1(C)O,Potency,[1],inactive
same,Potency,[2],inactive
NC(=O)c1ncn([C@@H]2O[C@H](CO)[C@@H](O)[C@@H]2O)c1O,Potency,[1],inactive
same,Potency,[2],inactive
O=C1NC(O)CCN1[C@@H]1O[C@H](CO)[C@H](O)[C@H]1O (stereo partly drawn),Potency,[1],inactive
same,Potency,[2],inactive
CC(C)(N)c1ccc(-c2nc3ccccc3nc2-c2ccccc2)cc1,Potency,[1],18700 nM (active)
same,Potency,[2],26400 nM (active)
Cn1cc(-c2cnn3c(N)c(Br)c([C@H]4CCCNC4)nc23)cn1,Potency,[1],5260 nM (active)
same,Potency,[2],4690 nM (active)
COc1ccc([C@@H]2CNC(=O)C2)cc1OC1CCCC1,Potency,[1],inactive
same,Potency,[2],inactive
N#Cc1ccc(COC[C@H]2O[C@@H](n3c(NCc4ccc(Cl)c(Cl)c4)nc4c(N)ncnc43)[C@@H](O)[C@@H]2O)cc1,Potency,[1],5260 nM (active)
same,Potency,[2],5900 nM (active)
CC(C)C[C@H](NC(=O)CNC(=O)c1cc(Cl)ccc1Cl)B1OC(=O)CC(CC(=O)O)(C(=O)O)O1 (stereo partly drawn),Potency,[1],41.8 nM (active)
same,Potency,[2],52.6 nM (active)
CC[C@H](CC[C@@H](C)[C@H]1CC[C@H]2[C@@H]3CC=C4C[C@@H](O)CC[C@]4(C)[C@@H]3CC[C@]12C)C(C)C,Potency,[1],inactive
same,Potency,[2],inactive
CC(=O)[C@]1(O)Cc2c(O)c3c(c(O)c2[C@@H](O[C@H]2C[C@H](N)[C@@H](O)[C@H](C)O2)C1)C(=O)c1ccccc1C3=O,Potency,[1],264 nM (active)
same,Potency,[2],148 nM (active)
CCN(CC)Cc1ccc2cc(COC(=O)Nc3ccc(C(=O)NO)cc3)ccc2c1,Potency,[1],526 nM (active)
same,Potency,[2],418 nM (active)
CC(=O)N[C@@H]1[C@H](O[C@@H]2c3ccc(c(Cl)c3)Oc3cc4cc(c3O[C@H]3O[C@H](CO)[C@@H](O)[C@H](O)[C@H]3NC(=O)CCCCCCCC(C)C)Oc3ccc(cc3Cl)C[C@H]3NC(=O)[C@H](N)c5ccc(O)c(c5)Oc5cc(O)cc(c5)[C@H](NC3=O)C(=O)N[C@H]4C(=O)N[C@H]3C(=O)N[C@@H]2C(=O)N[C@@H](C(=O)O)c2cc(O)cc(O[C@H]4O[C@H](CO)[C@@H](O)[C@H](O)[C@H]4O)c2-c2cc3ccc2O)O[C@H](CO)[C@@H](O)[C@@H]1O,Potency,[1],inactive
same,Potency,[2],inactive
O=c1[nH]c(=O)n([C@H]2C[C@@H](O)[C@@H](CO)O2)cc1C=CBr,Potency,[1],inactive
same,Potency,[2],inactive
Cc1cnn(C)c1C(=O)Nc1cc(Nc2ccc3c(C=Cc4ccccn4)n[nH]c3c2)ccc1F,Potency,[1],11800 nM (active)
same,Potency,[2],20900 nM (active)
O=C1c2c(O)cccc2[C@@H]([C@@H]2O[C@H](CO)[C@@H](O)[C@H](O)[C@H]2O)c2cc(CO)cc(O)c21,Potency,[1],inactive
same,Potency,[2],inactive
same,Potency,[3],25100 nM (active)
same,Potency,[4],11200 nM (active)
same,outcome,[5],inactive
same,outcome,[6],inactive
same,max response,[7],-13.5%
same,outcome,[8],inactive
CCC(C=C[C@@H]1OC(=O)C=C[C@H]1C)=C[C@H](C)CC=CC(C)=C[C@@H](C)C(=O)[C@@H](C)[C@H](O)[C@@H](C)CC(C)=CC(=O)O,Potency,[1],13.9 nM (active)
same,Potency,[2],11 nM (active)
"Cc1c2oc3c(C)ccc(C(=O)NC4C(=O)NC(C(C)C)C(=O)N5CCCC5C(=O)N(C)CC(=O)N(C)C(C(C)C)C(=O)OC4C)c3nc-2c(C(=O)NC2C(=O)NC(C(C)C)C(=O)N3CCCC3C(=O)N(C)CC(=O)N(C)C(C(C)C)C(=O)OC2C)c(N)c1=O (stereo not drawn) (I: TVP[Sar][NMeV] / II: TVP[Sar][NMeV]; ester I:1-I:C, II:1-II:C; linker I:N-II:N via Actinocin(9to1); configuration not given here)",Potency,[1],inactive
same,Potency,[2],inactive
